NS1 inh: blocks influenza NS1 protein function; Potency, µM (series often up to 46.1 µM), for the others: at the highest dose activity, positive = more growth; 270,000 compounds, 0.4% hits; calls by dose curve; further: actives are rising curves; nearly all actives have a fitted effect of over 50% in size
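Recovery from NS1-induced slow growth read by OD600 in budding yeast switched to galactose assay medium (pH 6.0, -URA) at 1:100 dilution. Compound 23 nl per well; the matching strain lacking NS1 serves as control.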
Cruzain noTriton: cruzain (T. cruzi) inhibition without detergent | purified cruzain, Z-FR-AMC fluorescence, no detergent | Potency, µM, without a hit: max response, negative = inhibition, actives largely listed as inhibitors | 200,000 compounds, 2.3% hits | AID 1476;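 further: plate controls were enzyme without inhibitor for no effect and buffer without enzyme for full effect; nearly all actives have a fitted effect of over 40% in size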
Target sequence (P25779 123-467 limits assumed): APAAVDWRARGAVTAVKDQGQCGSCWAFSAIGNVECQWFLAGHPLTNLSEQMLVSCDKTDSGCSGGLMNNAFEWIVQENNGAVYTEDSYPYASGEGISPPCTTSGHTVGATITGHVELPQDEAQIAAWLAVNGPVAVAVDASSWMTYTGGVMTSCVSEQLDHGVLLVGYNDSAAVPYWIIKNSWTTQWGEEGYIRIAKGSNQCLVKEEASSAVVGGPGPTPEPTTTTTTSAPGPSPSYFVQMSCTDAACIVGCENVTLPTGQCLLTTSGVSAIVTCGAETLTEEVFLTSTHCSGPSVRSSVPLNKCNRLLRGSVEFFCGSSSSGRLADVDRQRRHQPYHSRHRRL
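Detergent-free condition (0.00005% Triton X-100) in acetate buffer pH 5.5 with DTT. 1.5 nM enzyme and compound were pre-mixed 15 min, then 2 uM Z-FR-AMC substrate added; reaction progress from fluorescence change between first and third reads (60 s).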
Cruzain Triton: inhibitors of Trypanosoma cruzi cruzain with detergent; P25779; purified cruzain, Z-FR-AMC fluorescence, 0.01% Triton; Potency, µM, without a hit: max response, negative = inhibition, hits mostly inhibitors; 200,000 compounds, 0.43% hits; AID 1478;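 further: plate controls were neutral wells for no effect and buffer without enzyme for full effect; nearly all actives have a fitted effect of over 40% in size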
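Detergent-containing arm of a paired screen for aggregation-based inhibition: 0.01% Triton X-100 present. Cruzain at 1.5 nM cleaved 2 uM Z-FR-AMC at pH 5.5 with 5 mM DTT; AMC fluorescence gain over 60 s measured activity.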
The depositor's hits bear a star; ? = inconclusive; . = not tested or not shown. Shown is part of a subset that was picked to be rich in hits. Unless noted, the call rests on the fitted dose curve; in most records, active means well fitted curve in the direction sought with a large enough effect; inconclusive means small, poorly fitted or top-dose-only effect, or another doubt; inactive means no such curve, though single readings can be large; an effect the other way counts as inactive or inconclusive. Potency means the concentration at half of the fitted maximal effect.

SMILES | NS1 inh | Cruzain noTriton | Cruzain Triton
CC1CCN(C(=S)SCc2nc(N)nc(Nc3ccccc3)n2)CC1 | -2.7% | . | .
CC(C)N1C(=O)CCC1C(=O)N1CCC(Cc2ccccc2)CC1 (stereo not given) | -9.7% | 12.2% | 1.1%
COc1ccc(Nc2nc(-c3sc(NC(C)=O)nc3C)cs2)cc1 | 16.1% | 5.2% | -3.1%
Cc1nc(C(=O)Nc2cccc(Cl)c2Cl)nn1-c1cc(OC(C)C)c(Cl)cc1Cl | ? | ? | -1.7%
O=C(Nc1cccc(NC(=O)c2cccs2)c1)c1ccc(Br)o1 | -9.6% | . | .
COc1ccc(-c2nc(-c3cccc(C)c3)[nH]c(=O)c2C#N)cc1 | 5.9% | 10µM* | -3.5%
O=C(COc1cccc2ccccc12)Nc1nc2ccccc2[nH]1 | -4.0% | 25.1µM* | -13.3%
CCN(CC)c1ccc(/C=N/N=C(c2ccccc2)c2ccccc2)c(O)c1 | 9.0% | 25.1µM* | -5.3%
O=C(CSc1ccccc1)N1CCN(S(=O)(=O)c2ccccc2)CC1 | 3.0% | . | .
COc1ccc2c(c1)nc(CN1CCN(CCO)CC1)n2C | 2.1% | . | .
O=C(NCCc1nc2ccccc2[nH]1)c1ccc(Br)o1 | -3.4% | . | .
O=S(=O)(Nc1ccc2c(c1)OCCO2)c1ccc(Br)s1 | -2.7% | -7.5% | -2.0%
Cc1ccc(NC(=O)N2CCC3(CC2)Oc2ccccc2C(=O)N3Cc2ccc(F)cc2)cc1 | . | ? | -5.1%
N[C@H](C(=O)O)c1cc(O)cc(O)c1 | ? | -7.2% | 4.2%
Cc1ccc2nc(-c3ccc(S(=O)(=O)N4CCOCC4)cc3)cn2c1 | 1.7% | -2.7% | -1.8%
Cc1ccc(C)c(NC(=O)C(Sc2nc3ccccc3c(=O)n2CC(C)C)c2ccccc2)c1 (stereo not given) | 12.0% | 20µM* | -0.6%
COc1ccc(-c2nnnn2C)cc1S(=O)(=O)NCc1ccccc1 | 16.2% | -3.3% | 0.5%
COc1ccc(OC)c(S(=O)(=O)N2CCN(CC(O)COc3ccccc3)CC2)c1 (stereo not given) | -15.1% | . | .
O=C(Nc1ccc(Cl)c(Cl)c1)Nc1nc(-c2ccccc2)cs1 | -2.1% | 10µM* | -2.2%
Cc1ccc2nc(-c3ccc(NC(=O)CSc4ccccc4)cc3)[nH]c2c1 | 21.6% | ? | 10µM*
COc1cc(C(=O)O/N=C2\C=CC(=O)C(C)=C2)cc(OC)c1OC | -35.1% | -17.2% | ?
Cc1nn(C(=O)c2cccs2)c(C)c1CN1C(=O)c2ccccc2C1=O | 1.9% | 20µM* | 1.3%
O=C(COC(=O)/C=C/c1cccs1)Nc1nc(-c2ccccc2)cs1 | 7.3% | ? | -4.5%
CC12CCC(C(=O)N(CSC(=S)N/N=C\c3ccccc3O)C1=O)C2(C)C (stereo not given) | 28.2% | ? | -19.1%
O=C(N/N=C/c1ccc(OC(=O)c2cccc(F)c2)cc1)c1cccnc1 | -11.3% | . | .
SMILES | NS1 inh | Cruzain noTriton | Cruzain Triton
CN(C)c1ccc(NC(=O)Cn2nnc3sc4c(c3c2=O)CCC(C(C)(C)C)C4)cc1 (stereo not given) | . | -27.8% | -4.3%
CCn1c2ccccc2c2cc(NS(=O)(=O)c3ccc(C)cc3)ccc21 | -1.7% | ? | -4.8%
CCOC(=O)N1CCC(NC(=O)c2cc3c(-c4cccc(OC)c4)nn(C)c3s2)CC1 | 3.4% | ? | 3.9%
O=C(CN1CCOCC1)N/N=C/c1cc2ccccc2nc1Cl | 22.0% | -5.9% | -6.4%
COc1ccc(OC)c(C2C=C(C34CC5CC(CC(C5)C3)C4)NC(=S)N2)c1 (stereo not given) | 18.0% | 25.1µM* | -2.1%
COc1ccc(/C=N/NC(=O)CSCc2ccc([N+](=O)[O-])cc2)cc1OC | -6.8% | -7.2% | -3.3%
COc1ccc(-n2c(=O)c(-c3cccs3)nc3cnc(Nc4ccccc4)nc32)cc1 | . | 4.7% | -0.5%
CCOc1ccc(-c2cc3nc(C4CCN(C(=O)OC(C)(C)C)CC4)c(C(=O)Nc4c(C)cccc4C)cn3n2)cc1 | . | -20.5% | -9.2%
COc1ccc(CN(C)C(=O)c2cccc(NS(=O)(=O)c3ccccc3)c2)c(OC)c1 | 11.5% | . | .
CCC(=O)N1CCC2(CC1)Oc1ccc(Cl)cc1C(=O)C21CC(c2ccc(Cl)cc2)=NO1 (stereo not given) | -16.9% | . | .
Cc1ccc2occ(CC(=O)Nc3c(C(=O)Nc4ccc(Cl)cc4)oc4ccccc34)c2c1 | . | 10µM* | -2.4%
COc1ccc(NC(=O)/C(C#N)=C\c2cc(C)n(-c3ccc(Oc4ccc([N+](=O)[O-])cn4)cc3)c2C)cc1 | 0.5% | 7.94µM* | 1.5%
CCc1ccc(NC(=O)CSc2nc(C)c(C(=O)Nc3ccc(Cl)cc3)c(-c3ccc(OC)cc3)c2C#N)cc1 | . | 7.94µM* | -1.7%
O=C(CSCc1ccc(F)cc1)N1CCc2c([nH]c3ccccc23)C1c1ccc(Cl)cc1 (stereo not given) | . | 7.94µM* | 5.4%
O=C1CS(=O)(=O)C2(C(=O)N(Cc3ccccc3)c3ccccc32)N1c1ccccc1 (stereo not given) | . | ? | 0.9%
CCOC(=O)c1cnn2c(N)c(C#N)cnc12 | -0.1% | . | .

Compound activity (PubChem BioAssay)
